The values that follow come from ChEMBL document CHEMBL1961873, “Compounds: GSK PKIS; Assays: Nanosyn kinase panel” (2012).

Each structure is given as a SMILES string.

In assay [1] the target is 5'-AMP-activated protein kinase catalytic subunit alpha-2 (Homo sapiens) (UniProt P54646). The following applies: at 1 µM.
Assay [2] deals with T1, NUAK family SNF1-like kinase 1 (Homo sapiens) (UniProt O60285).
T1 sequence (whole entry): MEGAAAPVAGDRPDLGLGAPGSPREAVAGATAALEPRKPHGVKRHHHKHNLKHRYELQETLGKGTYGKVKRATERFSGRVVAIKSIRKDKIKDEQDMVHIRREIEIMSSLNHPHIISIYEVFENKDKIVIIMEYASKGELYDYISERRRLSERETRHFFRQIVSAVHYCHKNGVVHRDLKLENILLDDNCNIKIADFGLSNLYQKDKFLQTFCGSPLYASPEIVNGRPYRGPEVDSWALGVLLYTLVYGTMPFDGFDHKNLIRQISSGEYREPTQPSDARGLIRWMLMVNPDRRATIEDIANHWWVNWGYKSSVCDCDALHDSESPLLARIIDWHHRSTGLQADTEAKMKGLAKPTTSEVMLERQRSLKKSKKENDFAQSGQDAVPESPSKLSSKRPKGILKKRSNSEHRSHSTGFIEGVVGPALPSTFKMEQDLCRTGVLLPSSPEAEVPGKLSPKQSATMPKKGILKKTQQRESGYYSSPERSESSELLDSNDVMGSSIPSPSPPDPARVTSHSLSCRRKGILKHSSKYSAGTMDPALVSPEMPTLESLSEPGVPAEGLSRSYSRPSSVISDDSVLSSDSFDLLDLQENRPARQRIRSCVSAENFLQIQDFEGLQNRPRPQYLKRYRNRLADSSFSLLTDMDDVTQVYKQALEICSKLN
The following applies: at 0.1 µM.

In assay [3] the target is T1, NUAK family SNF1-like kinase 1 (Homo sapiens). The following applies: at 1 µM.
For assay [4], the target named is T2, Serine/threonine-protein kinase BRSK1 (Homo sapiens) (UniProt Q8TDC3).
T2 sequence (whole entry): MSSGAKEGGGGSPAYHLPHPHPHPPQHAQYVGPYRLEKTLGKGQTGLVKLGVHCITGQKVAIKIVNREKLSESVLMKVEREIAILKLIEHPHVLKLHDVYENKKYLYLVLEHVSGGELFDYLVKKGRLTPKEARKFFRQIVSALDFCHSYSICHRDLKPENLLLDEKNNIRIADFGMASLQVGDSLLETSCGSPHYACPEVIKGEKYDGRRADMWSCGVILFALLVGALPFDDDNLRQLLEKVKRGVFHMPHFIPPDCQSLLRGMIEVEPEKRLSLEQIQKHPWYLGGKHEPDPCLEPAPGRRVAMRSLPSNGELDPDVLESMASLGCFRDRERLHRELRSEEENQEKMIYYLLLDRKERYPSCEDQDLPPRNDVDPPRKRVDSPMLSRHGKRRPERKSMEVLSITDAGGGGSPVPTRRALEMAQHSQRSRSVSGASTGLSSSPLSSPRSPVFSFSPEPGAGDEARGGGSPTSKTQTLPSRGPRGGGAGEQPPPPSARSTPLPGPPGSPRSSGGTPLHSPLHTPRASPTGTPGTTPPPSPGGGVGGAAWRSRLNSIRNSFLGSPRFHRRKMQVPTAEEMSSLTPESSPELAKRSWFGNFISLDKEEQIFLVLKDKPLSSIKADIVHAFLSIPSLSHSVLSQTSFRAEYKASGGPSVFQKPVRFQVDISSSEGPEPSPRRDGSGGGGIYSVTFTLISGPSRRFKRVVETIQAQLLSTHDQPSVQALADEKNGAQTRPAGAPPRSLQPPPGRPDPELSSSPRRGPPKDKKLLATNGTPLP
The following applies: at 0.1 µM.

The target in assay [5] is T2, Serine/threonine-protein kinase BRSK1 (Homo sapiens). The following applies: at 1 µM.
The target of assay [6] is T3, Serine/threonine-protein kinase BRSK2 (Homo sapiens) (UniProt Q8IWQ3).
T3 sequence (whole entry): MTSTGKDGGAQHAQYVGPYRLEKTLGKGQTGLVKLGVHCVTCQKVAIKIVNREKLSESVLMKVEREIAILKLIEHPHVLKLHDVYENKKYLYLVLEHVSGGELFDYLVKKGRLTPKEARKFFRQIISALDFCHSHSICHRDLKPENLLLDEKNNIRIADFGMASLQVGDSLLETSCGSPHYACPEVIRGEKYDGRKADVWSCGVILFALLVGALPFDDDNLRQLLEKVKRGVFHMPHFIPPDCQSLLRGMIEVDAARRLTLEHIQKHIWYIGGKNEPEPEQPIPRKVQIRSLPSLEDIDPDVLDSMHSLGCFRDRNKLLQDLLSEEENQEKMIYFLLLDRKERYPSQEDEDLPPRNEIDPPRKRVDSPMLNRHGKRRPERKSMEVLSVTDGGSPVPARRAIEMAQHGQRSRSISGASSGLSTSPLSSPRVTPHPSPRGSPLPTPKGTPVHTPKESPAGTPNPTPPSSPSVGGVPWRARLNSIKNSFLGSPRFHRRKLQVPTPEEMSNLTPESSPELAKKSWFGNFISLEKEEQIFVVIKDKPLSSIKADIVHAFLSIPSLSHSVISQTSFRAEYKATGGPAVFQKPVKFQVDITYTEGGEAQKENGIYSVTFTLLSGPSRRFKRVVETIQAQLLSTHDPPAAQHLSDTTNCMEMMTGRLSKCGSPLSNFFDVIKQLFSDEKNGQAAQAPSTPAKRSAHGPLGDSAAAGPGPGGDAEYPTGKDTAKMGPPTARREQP
The following applies: at 0.1 µM.

Assay [7] deals with T3, Serine/threonine-protein kinase BRSK2 (Homo sapiens). The settings on record: at 1 µM.
Assay [8] addresses Calcium/calmodulin-dependent protein kinase type 1D (Homo sapiens) (UniProt Q8IU85). The settings on record: at 0.1 µM.
Assay [9] has the same target. The settings on record: at 1 µM.
In assay [10] the target is Calcium/calmodulin-dependent protein kinase type II subunit alpha (Homo sapiens) (UniProt Q9UQM7). The settings on record: at 0.1 µM.
Sequence of Calcium/calmodulin-dependent protein kinase type II subunit alpha (Homo sapiens) (Q9UQM7 whole entry): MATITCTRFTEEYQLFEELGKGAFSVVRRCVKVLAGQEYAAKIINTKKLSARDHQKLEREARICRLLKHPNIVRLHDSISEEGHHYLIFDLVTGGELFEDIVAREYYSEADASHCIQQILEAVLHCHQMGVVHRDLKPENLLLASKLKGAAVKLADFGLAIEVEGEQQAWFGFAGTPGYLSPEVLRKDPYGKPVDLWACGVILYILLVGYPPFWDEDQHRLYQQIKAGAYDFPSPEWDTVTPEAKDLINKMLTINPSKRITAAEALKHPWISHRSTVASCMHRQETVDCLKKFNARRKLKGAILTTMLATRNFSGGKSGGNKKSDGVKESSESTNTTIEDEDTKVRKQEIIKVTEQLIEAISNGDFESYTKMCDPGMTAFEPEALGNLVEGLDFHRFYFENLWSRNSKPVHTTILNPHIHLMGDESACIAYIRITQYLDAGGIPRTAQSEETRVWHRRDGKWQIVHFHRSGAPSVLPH
Assay [11] shares this target. The following applies: at 1 µM.
The target in assay [12] is Calcium/calmodulin-dependent protein kinase type II subunit delta (Homo sapiens) (UniProt Q13557). The following applies: at 0.1 µM.
Sequence of Calcium/calmodulin-dependent protein kinase type II subunit delta (Homo sapiens) (Q13557 whole entry): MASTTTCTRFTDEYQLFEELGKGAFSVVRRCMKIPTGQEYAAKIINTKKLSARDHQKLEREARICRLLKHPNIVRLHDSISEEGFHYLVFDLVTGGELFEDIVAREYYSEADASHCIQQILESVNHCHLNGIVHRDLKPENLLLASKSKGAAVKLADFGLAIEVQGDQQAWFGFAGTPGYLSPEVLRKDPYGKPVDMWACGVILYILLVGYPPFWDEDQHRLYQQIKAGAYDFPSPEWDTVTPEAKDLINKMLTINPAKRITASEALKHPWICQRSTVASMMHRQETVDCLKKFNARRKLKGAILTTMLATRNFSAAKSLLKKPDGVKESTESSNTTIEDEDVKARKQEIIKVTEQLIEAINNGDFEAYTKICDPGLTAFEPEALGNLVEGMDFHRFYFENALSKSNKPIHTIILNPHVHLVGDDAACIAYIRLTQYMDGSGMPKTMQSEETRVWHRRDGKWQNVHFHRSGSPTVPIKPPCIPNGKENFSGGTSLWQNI
The target is the same in assay [13]. The settings on record: at 1 µM.
The target of assay [14] is T4, Calcium/calmodulin-dependent protein kinase type IV (Homo sapiens) (UniProt Q16566).
T4 sequence (whole entry): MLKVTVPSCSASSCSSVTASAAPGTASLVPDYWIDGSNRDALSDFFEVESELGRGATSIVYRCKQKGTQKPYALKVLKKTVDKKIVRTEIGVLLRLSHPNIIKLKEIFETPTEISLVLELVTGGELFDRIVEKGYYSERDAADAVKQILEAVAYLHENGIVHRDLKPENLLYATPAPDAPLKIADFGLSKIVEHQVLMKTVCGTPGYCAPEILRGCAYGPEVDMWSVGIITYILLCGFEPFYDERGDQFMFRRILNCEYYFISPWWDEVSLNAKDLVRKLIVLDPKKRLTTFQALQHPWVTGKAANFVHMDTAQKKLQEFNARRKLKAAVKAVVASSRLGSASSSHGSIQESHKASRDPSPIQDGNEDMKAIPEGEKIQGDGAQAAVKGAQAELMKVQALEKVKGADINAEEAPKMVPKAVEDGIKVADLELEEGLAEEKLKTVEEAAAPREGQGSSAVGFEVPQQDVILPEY
The settings on record: at 0.1 µM.

Assay [15] deals with T4, Calcium/calmodulin-dependent protein kinase type IV (Homo sapiens). The settings on record: at 1 µM.
Assay [16] addresses T5, Serine/threonine-protein kinase Chk1 (Homo sapiens) (UniProt O14757).
T5 sequence (whole entry): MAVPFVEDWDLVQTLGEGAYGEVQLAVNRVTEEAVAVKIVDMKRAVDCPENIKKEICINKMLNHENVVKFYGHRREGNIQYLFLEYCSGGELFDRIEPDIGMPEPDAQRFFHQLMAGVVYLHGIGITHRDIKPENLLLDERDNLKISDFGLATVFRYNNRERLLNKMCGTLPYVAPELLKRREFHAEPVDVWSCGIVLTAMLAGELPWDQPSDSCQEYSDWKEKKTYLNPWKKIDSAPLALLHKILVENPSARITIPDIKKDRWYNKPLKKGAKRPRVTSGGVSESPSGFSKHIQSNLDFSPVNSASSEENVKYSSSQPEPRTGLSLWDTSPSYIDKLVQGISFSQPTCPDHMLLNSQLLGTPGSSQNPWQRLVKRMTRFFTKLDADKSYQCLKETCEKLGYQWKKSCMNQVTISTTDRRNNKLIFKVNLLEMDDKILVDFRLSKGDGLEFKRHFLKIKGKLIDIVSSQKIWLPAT
The settings on record: at 0.1 µM.

Assay [17] has as its target T5, Serine/threonine-protein kinase Chk1 (Homo sapiens). The settings on record: at 1 µM.
Assay [18] deals with Serine/threonine-protein kinase Chk2 (Homo sapiens) (UniProt O96017). The settings on record: at 0.1 µM.
Sequence of Serine/threonine-protein kinase Chk2 (Homo sapiens) (O96017 whole entry): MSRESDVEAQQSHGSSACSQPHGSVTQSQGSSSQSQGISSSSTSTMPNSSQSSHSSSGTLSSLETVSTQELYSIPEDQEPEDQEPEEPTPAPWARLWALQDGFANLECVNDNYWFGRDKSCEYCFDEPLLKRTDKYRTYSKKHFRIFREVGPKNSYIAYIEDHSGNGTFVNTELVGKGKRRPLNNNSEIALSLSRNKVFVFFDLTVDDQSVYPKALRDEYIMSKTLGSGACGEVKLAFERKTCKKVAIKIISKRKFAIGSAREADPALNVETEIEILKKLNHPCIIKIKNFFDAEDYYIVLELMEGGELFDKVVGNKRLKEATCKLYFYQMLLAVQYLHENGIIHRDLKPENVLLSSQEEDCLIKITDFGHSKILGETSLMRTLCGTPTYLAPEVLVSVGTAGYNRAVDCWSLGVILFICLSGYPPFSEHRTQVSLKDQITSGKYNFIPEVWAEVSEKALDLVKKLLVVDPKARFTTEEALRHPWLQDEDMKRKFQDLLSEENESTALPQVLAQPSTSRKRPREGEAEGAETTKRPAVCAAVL
For assay [19] the target is unchanged. The following applies: at 1 µM.
Assay [20] concerns the target Death-associated protein kinase 1 (Homo sapiens) (UniProt P53355). The settings on record: at 0.1 µM.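 Further: reported figure is the mean inhibition of DAPK1.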

Sequence of 5'-AMP-activated protein kinase catalytic subunit alpha-2 (Homo sapiens) (P54646 whole entry, looked up): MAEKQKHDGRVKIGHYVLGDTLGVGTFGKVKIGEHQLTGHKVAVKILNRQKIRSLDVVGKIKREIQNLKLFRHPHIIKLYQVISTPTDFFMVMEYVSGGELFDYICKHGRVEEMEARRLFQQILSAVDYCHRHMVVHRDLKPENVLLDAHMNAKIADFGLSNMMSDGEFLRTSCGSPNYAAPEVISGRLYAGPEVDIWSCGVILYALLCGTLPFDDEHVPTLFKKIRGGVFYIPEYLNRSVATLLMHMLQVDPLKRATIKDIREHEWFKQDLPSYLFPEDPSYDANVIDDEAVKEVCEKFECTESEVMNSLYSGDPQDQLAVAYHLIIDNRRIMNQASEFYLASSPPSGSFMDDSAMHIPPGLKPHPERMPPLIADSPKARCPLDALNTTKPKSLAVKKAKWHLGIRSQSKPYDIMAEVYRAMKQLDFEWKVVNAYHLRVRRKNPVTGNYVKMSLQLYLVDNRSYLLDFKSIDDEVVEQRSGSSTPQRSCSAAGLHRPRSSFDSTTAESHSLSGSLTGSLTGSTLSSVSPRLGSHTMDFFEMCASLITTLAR
Sequence of Calcium/calmodulin-dependent protein kinase type 1D (Homo sapiens) (Q8IU85 whole entry, looked up): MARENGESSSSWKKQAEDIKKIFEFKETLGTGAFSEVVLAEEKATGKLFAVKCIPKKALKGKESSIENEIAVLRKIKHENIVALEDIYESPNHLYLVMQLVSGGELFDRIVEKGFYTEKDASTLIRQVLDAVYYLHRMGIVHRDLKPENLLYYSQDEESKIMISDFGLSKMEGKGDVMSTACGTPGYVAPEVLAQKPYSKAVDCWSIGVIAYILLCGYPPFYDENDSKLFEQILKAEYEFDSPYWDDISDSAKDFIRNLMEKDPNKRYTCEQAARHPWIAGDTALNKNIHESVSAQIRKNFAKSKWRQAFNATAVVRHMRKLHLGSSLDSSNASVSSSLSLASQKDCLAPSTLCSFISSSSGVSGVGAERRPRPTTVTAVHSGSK
Sequence of Death-associated protein kinase 1 (Homo sapiens) (P53355 whole entry, looked up): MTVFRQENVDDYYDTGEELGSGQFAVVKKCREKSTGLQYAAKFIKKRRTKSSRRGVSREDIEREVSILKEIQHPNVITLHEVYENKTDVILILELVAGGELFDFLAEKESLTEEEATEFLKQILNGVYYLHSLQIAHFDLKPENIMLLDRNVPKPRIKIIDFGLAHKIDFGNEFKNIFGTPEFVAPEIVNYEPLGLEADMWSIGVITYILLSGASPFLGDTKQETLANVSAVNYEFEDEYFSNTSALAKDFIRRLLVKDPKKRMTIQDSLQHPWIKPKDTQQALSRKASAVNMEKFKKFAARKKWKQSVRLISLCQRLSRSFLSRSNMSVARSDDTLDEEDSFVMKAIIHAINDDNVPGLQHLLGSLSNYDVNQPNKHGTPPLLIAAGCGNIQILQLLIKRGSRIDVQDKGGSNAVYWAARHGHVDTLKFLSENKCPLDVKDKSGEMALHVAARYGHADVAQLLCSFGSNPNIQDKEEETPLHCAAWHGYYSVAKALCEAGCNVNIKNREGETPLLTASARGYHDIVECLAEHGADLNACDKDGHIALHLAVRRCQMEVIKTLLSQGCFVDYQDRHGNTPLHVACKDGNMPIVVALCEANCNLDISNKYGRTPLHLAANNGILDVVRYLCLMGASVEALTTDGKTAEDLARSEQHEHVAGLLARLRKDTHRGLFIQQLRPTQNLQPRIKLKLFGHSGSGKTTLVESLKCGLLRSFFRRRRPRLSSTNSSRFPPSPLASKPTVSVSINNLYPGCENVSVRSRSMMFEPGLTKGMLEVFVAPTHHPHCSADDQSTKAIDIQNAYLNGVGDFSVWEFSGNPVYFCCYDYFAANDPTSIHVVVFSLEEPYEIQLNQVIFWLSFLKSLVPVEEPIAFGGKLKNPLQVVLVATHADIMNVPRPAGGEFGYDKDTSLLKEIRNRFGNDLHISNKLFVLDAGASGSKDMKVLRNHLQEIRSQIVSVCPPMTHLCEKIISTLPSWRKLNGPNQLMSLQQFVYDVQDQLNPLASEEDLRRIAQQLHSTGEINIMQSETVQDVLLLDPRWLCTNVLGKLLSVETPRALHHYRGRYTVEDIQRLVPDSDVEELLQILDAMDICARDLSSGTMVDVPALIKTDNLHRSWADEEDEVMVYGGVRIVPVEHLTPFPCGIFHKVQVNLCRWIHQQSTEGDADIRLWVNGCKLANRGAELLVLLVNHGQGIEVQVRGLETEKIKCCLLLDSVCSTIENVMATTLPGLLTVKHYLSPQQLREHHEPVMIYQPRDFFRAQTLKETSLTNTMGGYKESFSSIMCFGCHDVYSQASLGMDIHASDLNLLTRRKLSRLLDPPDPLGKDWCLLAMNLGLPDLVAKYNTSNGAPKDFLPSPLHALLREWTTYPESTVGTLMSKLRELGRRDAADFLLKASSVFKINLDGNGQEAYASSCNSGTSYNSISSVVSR

Consider `NS(=O)(=O)c1ccc(N/C=C2\C(=O)Nc3ccc4ncsc4c32)cc1`, for which the inhibition in [1] amounted to 42.8%; in assay [2] it was 59.2%; in assay [3], 69.1%; in assay [4], 17.6%; in assay [5] it was 53.1%; in [6], 33%. The inhibition was 62.4% in [7]; 0.05% in assay [8]; 0.92% in assay [9]; 2.56% in assay [10]; 3.49% in assay [11]; 4.43% in assay [12]. The inhibition in [13] is 16.3%; in assay [14], -1.62%; in assay [15] it was -1.06%; in [16], 7.84%; in assay [17] it was 33%; in assay [18] it was 4.73%. Moreover, the values for the inhibition in assay [19] and in assay [20] were 19.1% and 5.66%, respectively.
For the molecule `COc1cc2c(cc1Nc1nc(Nc3ccsc3C(N)=O)c3cc[nH]c3n1)N(C(=O)CN(C)C)CCC2`, the inhibition in assay [1] was 2.09%; in [2] it was 1.84%; in [3], 1.85%; in assay [4], 0.07%; in assay [5], 1.57%; in assay [6] it was 0.73%. The inhibition in [7] is -0.28%; in assay [10], -4.48%; in [11] it was -4.91%; in [12], 3.02%; in assay [13] it was 13%; in [14], 2.85%. Besides, the inhibition is 12.1% in assay [15]; -2.04% in [16]; 2.31% in assay [18]; 11.8% in [19]; 2.17% in [20].
Take `COc1cc(C=NNc2ncnc3c2cnn3Cc2ccccc2)ccc1O`: the inhibition in assay [1] is -3.45%; in assay [2], 7.72%; in assay [3], 27.6%; in assay [4], -0.74%; in [5], 1.48%; in assay [6], 0.53%. For the same molecule, the inhibition in [7] is 2.95%; in assay [8], 0.1%; in assay [9], 0.78%; in assay [10], -5%; in [11], -4.25%; in assay [12], -4.62%. Besides, the inhibition in assay [13] was -0.47%; in assay [14], -2.48%; in [15], -3.98%; in assay [16], -2.18%; in [17], -3.22%; in assay [18], -3.42%. Moreover, the figures for the inhibition in assay [19] and in [20] were -3.47% and -3.06%, respectively.
Turning to `CCn1c(-c2nonc2N)nc2c(C#CC(C)(C)O)ncc(OCC3CCNCC3)c21`, the inhibition in [1] was determined as 16.1%; in assay [2], 6.78%; in assay [3], 37.2%; in assay [4], 0.32%; in assay [5], 6.72%; in assay [6], 2.53%. Moreover, the inhibition in [7] was 10.8%; in assay [8], -0.03%; in [9], 0.97%; in [10] it was 3.5%; in assay [11] it was 2.25%; in [12] it was 2.49%. In addition, the inhibition is 4.75% in [13]; -2.07% in [14]; -2.31% in assay [15]; -0.5% in assay [16]; 5.91% in assay [17]; 2.91% in assay [18]. Further, the values for the inhibition in [19] and in assay [20] were 6.65% and 1.8%, respectively.

Broadly, the inhibition is the change of the read-out against control, counted positive when it falls.
